PostGolgi ctrl: growth of the yeast control strain, post-Golgi counter-screen | 5% of 98,000 active | inhibition, % at 10 µM | efflux-deficient yeast background strain, growth absorbance A615, 16 h | AID 738
CYP2C9 act: CYP2C9 (human) activation; AID 1024; activation factor at 5 µM; 1.4% of 96,000 active; P11712; recombinant CYP2C9, luciferin-H conversion, luminescence; hits give high values; factor 1 = untreated enzyme, 0 = blocked;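 active = activation factor of 2 or more for CYP2C9 at a 5 µM dose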;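 note: 0 = sulfaphenazole-blocked wells and 1 = vehicle-only wells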
PostGolgi yeast: growth inhibition of a yeast mutant, post-Golgi transport screen; AID 739; 0.9% of 98,000 active; inhibition, % at 10 µM; post-Golgi transport phenotypic cell assay;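 note: yeast cells grown in 1536-well plates; yeast grown about 18 h at 30C before absorbance read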
CYP2C19 inh: blocks human cytochrome P450 2C19; AID 778; P33261; CYP2C19 Supersomes, luciferin-H EGE luminescence, 30 min; inhibition, % at 5 µM; 21% of 96,000 active;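 active = CYP2C19 inhibition above a set limit at 5 µM in the primary screen, cut at about 50% in these data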;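 note: plate controls were negative control wells for no effect and 2.5 mM tranylcypromine positive control for full effect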
Target sequence (P33261 whole entry, looked up): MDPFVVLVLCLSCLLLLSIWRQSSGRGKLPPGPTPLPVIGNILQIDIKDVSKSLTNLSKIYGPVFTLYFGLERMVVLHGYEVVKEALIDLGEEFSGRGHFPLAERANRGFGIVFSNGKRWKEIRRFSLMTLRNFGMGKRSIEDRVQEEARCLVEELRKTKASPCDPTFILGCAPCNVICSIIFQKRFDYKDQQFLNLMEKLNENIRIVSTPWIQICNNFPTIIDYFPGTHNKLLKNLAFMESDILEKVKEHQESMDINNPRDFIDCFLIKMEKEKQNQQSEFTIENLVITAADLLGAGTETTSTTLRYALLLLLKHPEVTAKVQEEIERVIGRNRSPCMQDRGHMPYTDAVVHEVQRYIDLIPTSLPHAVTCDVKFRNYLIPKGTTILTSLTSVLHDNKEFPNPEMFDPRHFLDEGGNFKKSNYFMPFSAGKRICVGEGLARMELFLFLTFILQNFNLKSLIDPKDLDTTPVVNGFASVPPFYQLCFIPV
CYP2C19 act: activators of human cytochrome P450 2C19. P33261. recombinant CYP2C19, luciferin-H EGE luminescence; hits give high values; 0 = fully inhibited enzyme, 1 = untreated enzyme. activation factor at 5 µM. 96,000 tested, under 10 active. AID 1025;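 active = activation factor of at least 2 at 5 µM in the primary screen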;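 note: 0 = wells with 2.5 mM tranylcypromine and 1 = vehicle-only wells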
CYP2C9 inhib: blocks human cytochrome P450 2C9; CYP2C9 Supersomes, luciferin-H conversion, luminescence; inhibition, % at 5 µM; AID 777; P11712; 20% of 96,000 active;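 active = blocking of liver enzyme CYP2C9 beyond about 50% at 5 µM, limit read from the data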
Active calls of the source: *. Compounds with a hit are over-represented: about 32% of the library has one in this group of screens. Cut-off read from the data, not from the text of the source, unless noted: active = inhibition above about 30%; inactive = the rest.

Screening CCN(Cc1cc2ccccc2[nH]c1=O)S(=O)(=O)c1ccccc1 returned PostGolgi ctrl 30*, CYP2C9 act 0.4, PostGolgi yeast 0, CYP2C19 inh 81*, CYP2C19 act 0.2 and CYP2C9 inhib 59*.
Screening CCN(c1cccc(C)c1)S(=O)(=O)c1cccc2nsnc12 returned PostGolgi ctrl 8, CYP2C9 act 0.5, PostGolgi yeast 3, CYP2C19 inh 89*, CYP2C19 act 0.1 and CYP2C9 inhib 53*.
`COc1ccccc1CNC(=O)CCNS(=O)(=O)c1cccc2nsnc12` gave PostGolgi ctrl 5, CYP2C9 act 2.3*, PostGolgi yeast -4, CYP2C19 inh 80*, CYP2C19 act 0.2 and CYP2C9 inhib -129.
COc1ccc(-c2noc(CCC(=O)NCC3CCN(Cc4cccc(C)c4)CC3)n2)cc1 was read as PostGolgi ctrl 3, CYP2C9 act 0.8, PostGolgi yeast -3, CYP2C19 inh 16, CYP2C19 act 0.8 and CYP2C9 inhib 23.
Clc1ccccc1-c1nnn(Cc2ccc(-c3nn[nH]n3)cc2)n1 was read as PostGolgi ctrl -2, CYP2C9 act 0.1, PostGolgi yeast 5, CYP2C19 inh 68*, CYP2C19 act 0.3 and CYP2C9 inhib 86*.
`CCn1nc(C(=O)Nc2ccc(C)c(C)c2)c(Cl)c1Cl` gave PostGolgi ctrl 3, CYP2C9 act 0.9, PostGolgi yeast 3, CYP2C19 inh 7, CYP2C19 act 0.9 and CYP2C9 inhib 12.
For COc1ccc(Cc2nc(C(=O)Nc3ccc(Cl)cc3)cs2)cc1 the results were PostGolgi ctrl 38*, CYP2C9 act 0.1, PostGolgi yeast 19, CYP2C19 inh 83*, CYP2C19 act 0.2 and CYP2C9 inhib 90*.
Screening COC(=O)c1cccc(S(=O)(=O)N(Cc2ccco2)Cc2cc3cc(OC)c(OC)cc3[nH]c2=O)c1 returned PostGolgi ctrl 4, CYP2C9 act 0.8, PostGolgi yeast -1, CYP2C19 inh 13, CYP2C19 act 0.9 and CYP2C9 inhib 23.
For CCc1nccn1S(=O)(=O)c1ccc2ccccc2c1 the results were PostGolgi ctrl 3, CYP2C9 act 1.7, PostGolgi yeast 4, CYP2C19 inh 25, CYP2C19 act 0.8 and CYP2C9 inhib -72.
O=C(Nc1ccccc1)c1cccc(S(=O)(=O)NCc2ccco2)c1 was read as PostGolgi ctrl 10, CYP2C9 act 0.5, PostGolgi yeast -2, CYP2C19 inh 51*, CYP2C19 act 0.5 and CYP2C9 inhib 51*.
For COc1cccc(OCCN2CCN(c3ncnc4c3cnn4-c3ccccc3)CC2)c1 the results were PostGolgi ctrl 9, CYP2C9 act 0.5, PostGolgi yeast -6, CYP2C19 inh 50, CYP2C19 act 0.5 and CYP2C9 inhib 48.
For COc1ccccc1C/C(N)=N/OC(=O)c1ccc(C)c([N+](=O)[O-])c1 the results were PostGolgi ctrl 10, CYP2C9 act 3.4*, PostGolgi yeast 6, CYP2C19 inh 9, CYP2C19 act 0.9 and CYP2C9 inhib -244.
COC(=O)C(C(=O)OC)=C(/C=C/C=C/N(C)C)N(C)C was read as PostGolgi ctrl 7, CYP2C9 act 1.1, PostGolgi yeast -1, CYP2C19 inh -4, CYP2C19 act 1 and CYP2C9 inhib -14.
For COc1cccc(C(=O)Nc2c3c(nn2-c2cccc(C)c2C)CS(=O)C3)c1OC (configuration not stated) the results were PostGolgi ctrl 0, CYP2C9 act 0.9, PostGolgi yeast 5, CYP2C19 inh 13, CYP2C19 act 0.9 and CYP2C9 inhib 14.
Cc1ccc(-c2ccc(/C=N/NC(=O)CN3CCCC3)o2)cc1Cl was read as PostGolgi ctrl 19, CYP2C9 act 0.9, PostGolgi yeast 1, CYP2C19 inh 22, CYP2C19 act 0.8 and CYP2C9 inhib 11.
Screening CCOc1ccc(NC(=O)c2cccc3c2C(=O)N(CCOC)C3)cc1 returned PostGolgi ctrl 31*, CYP2C9 act 0.3, PostGolgi yeast 3, CYP2C19 inh 20, CYP2C19 act 0.8 and CYP2C9 inhib 72*.
For CCCN1C(=O)c2ccccc2NC1c1ccc(OC)cc1O (configuration not stated) the results were PostGolgi ctrl 1, CYP2C9 act 0.5, PostGolgi yeast -4, CYP2C19 inh 81*, CYP2C19 act 0.2 and CYP2C9 inhib 46.

Screening data: PubChem, several laboratories
